Assay results from PubChem BioAssay AID1347056 (Sanford-Burnham Center for Chemical Genomics, 2019).
Screen size: about 360,000 compounds; about 3,600 (1%) were called active.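 The calls were made as follows: active = compounds whose plate-normalised and pattern-corrected inhibition of the luciferase reporter signal at the single screening dose is 50% or more; inactive = the rest.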 The entries come from a sample that favours actives as a whole.

assay: inhibitors of TROY-driven NF-kB signaling, primary screen, Q293 LMP1-TROYcd cells, NF-kB luciferase, uHTS (AID 1347056); conditions: Q293 LMP1-TROYcd NF-kB luciferase reporter, 4 h; at 10 µM; stronger effect = higher value

SMILES | inhibition
CCOc1ccc(/C(O)=C2\C(=O)C(=O)N(c3ccc(OC)cc3)C2c2ccccc2[N+](=O)[O-])cc1 (stereo unspecified) | 54.8% (active)
COc1ccc(S(=O)(=O)N2CCN(C)CC2)c(C)c1 | -7.28% (inactive)
CCCN(CCC)CCNC(=O)c1cc2c(C)nc3ccccc3c2o1 | -8.54% (inactive)
COc1cccc(CNc2nc(NCc3ccccc3OC)nc3ccsc23)c1 | 53.4% (active)
Cc1cc(C(C)(C)C)cc(C)c1N | 2.63% (inactive)
CC(=O)Nc1c2c(nn1-c1cccc(C)c1)CSC2 | -5.25% (inactive)
c1ccc(CN2CCC(N=C3NN=C(c4ccc5c(c4)OCCO5)CS3)CC2)cc1 | 77.6% (active)
CC1Cc2ccccc2N1S(=O)(=O)c1c(N)n(C)c(=O)n(C)c1=O (stereo unspecified) | 0.15% (inactive)
COC(=O)c1sc(C(F)(F)F)c(-c2ccccc2)c1S(=O)(=O)N(C)C | -5.2% (inactive)
CC(=O)C1=C(O)C(=O)N(c2ccc(Br)cc2)C1c1ccc([N+](=O)[O-])cc1 (stereo unspecified) | -18.5% (inactive)
O=S1(=O)CC(NCc2ccccc2)C(Nc2ccc(Cl)cc2)C1 (stereo unspecified) | 57% (active)
Cc1cc(Cl)c(S(=O)(=O)NCC2CCCO2)cc1OCC(N)=O (stereo unspecified) | -1.29% (inactive)
CN1CCCN(S(=O)(=O)c2ccc3c(c2)OCCO3)CC1 | -12.9% (inactive)
CN(CCC(=O)Nc1cc(S(=O)(=O)N(C)C)ccc1Cl)CC(=O)Nc1ccc(F)cc1 | 1.42% (inactive)
CCC1(C)NC(=O)N(CC(=O)N2CCN(c3cccc(Cl)c3)CC2)C1=O (stereo unspecified) | -0.65% (inactive)
COc1ccccc1CN(C)c1nnnn1-c1ccccc1 | 7.2% (inactive)
COc1ccc(CCC(=O)OCC(=O)Nc2ccc(C)c(S(=O)(=O)N(C)C)c2)cc1 | 12.9% (inactive)
CC1CN(C(=S)SCC(=O)c2ccccc2)CC(C)O1 (stereo unspecified) | -38.2% (inactive)
COc1ccccc1N=Cc1c(O)c2ccccc2oc1=O | 68.1% (active)
CN(CCc1ccccn1)C(=O)c1ccc(OC2CCN(Cc3ccccn3)CC2)cc1 | 50.2% (active)
COCc1cc(C)nc(Nc2cc(C)ccc2C)c1C#N | 0.76% (inactive)

SMILES | inhibition
O=C(Nc1ccccc1Cl)/C(Cl)=C(\Cl)S(=O)c1ccccc1 (stereo unspecified) | 86.9% (active)
CC(Nc1nc(C(F)(F)F)nc2ccccc12)c1cccs1 (stereo unspecified) | 60.8% (active)
CC1(C)C/C(=C(/C#N)C(N)=O)CCO1 | -13.2% (inactive)
CN1CCN(CCCCOc2cccc3ccccc23)CC1 | -39.4% (inactive)
O=C(/C=C/Sc1ncn[nH]1)c1ccc(Cl)cc1 | 66% (active)
OC1CCCN(c2ncnc3c2nnn3Cc2c(F)cccc2Cl)C1 (stereo unspecified) | -10.3% (inactive)
COc1cc(/C=C/C(=O)O)cc(S(=O)(=O)Nc2ccccc2C(=O)NCCc2ccccc2)c1OC | -15.9% (inactive)
COc1ccccc1C(=O)NC(=S)NC12CC3CC(CC(C3)C1)C2 | 14.8% (inactive)
Cc1ccccc1OCC(=O)Nc1nc(C)c(C(=O)N(C)C)s1 | -13.4% (inactive)
COCCN(Cc1cc2cc3c(cc2nc1Cl)OCO3)C(=O)c1cccc(C)c1 | 19.8% (inactive)
O=C(COc1ccc(Br)cc1F)NCC1(N2CCCCC2)CCCCC1 | -6.39% (inactive)
O=C(NCc1ccc(F)cc1)c1cc(C2CCCCN2C(=O)c2cccs2)on1 (stereo unspecified) | -13.9% (inactive)
Cc1cccc(N2CCN(S(=O)(=O)c3ccc(-c4cc(C)no4)s3)CC2C)c1 (stereo unspecified) | -15% (inactive)
Cc1ccc2oc(=O)c3cnn(CC(=O)N(Cc4ccco4)C4CCCCC4)c3c2c1 | 58.7% (active)
C=CCn1c2c(c3ccccc31)CCC2 | -7.49% (inactive)
CSc1ncnc2c1ncn2CCCNCC1CCCCC1 | 10.9% (inactive)
O=C(NN=Cc1ccc2c(c1)CCC2)c1ccccc1O | -55% (inactive)
C=C(C)CNC(=O)c1ccc(OC2CCN(C(=O)COC)CC2)cc1 | -21.5% (inactive)
Cc1ccccc1-n1nc(C)c2c1N=C1C(Cl)=CC(Cl)=CN1C2c1ccc(C(=O)O)cc1 (stereo unspecified) | 1.29% (inactive)
Cn1cc(/C=C/c2nc3ccccc3c(=O)n2-c2cccc([N+](=O)[O-])c2)c2ccccc21 | 53.2% (active)
Cc1ccccc1CN(c1ccc(C(=O)NCC2CCCO2)cc1)S(C)(=O)=O (stereo unspecified) | -8.79% (inactive)

SMILES | inhibition
COc1ccc(-c2c(C)cc3oc(=O)cc(-c4ccccc4)c3c2C)cc1F | -22% (inactive)
Cc1cc(S(=O)(=O)NC2CCCCC2)ccc1OCC(=O)NCc1cccnc1 | -5.71% (inactive)
CC1(C)Cc2c(sc(NC(=O)C(=O)NCC3CCCO3)c2C(=O)O)CO1 (stereo unspecified) | -13.6% (inactive)
Cc1cc(CNC(=O)C2CCC(=O)N(CCc3ccc(Cl)cc3)C2)no1 (stereo unspecified) | -13% (inactive)
COc1ccc2c(c1)c(=Cc1ccc(N(C)C)cc1)c1cc(-c3ccccc3)[n+](C)n12 | 69.4% (active)
O=C(Nc1nnc(C2CC2)s1)C1=NN(C2CCS(=O)(=O)C2)C(=O)CC1 (stereo unspecified) | -9.87% (inactive)
CCN(CCCNC(=O)CCn1c(=O)[nH]c2ccsc2c1=O)c1ccccc1 | 0.42% (inactive)
C=CCC(NCc1ccco1)c1ccc(OC)cc1 (stereo unspecified) | 14.2% (inactive)
O=C(/C=C/NCc1ccc(F)cc1)c1ccccc1 | -45.6% (inactive)
CC(C)(C)c1ccc(Oc2ccc(N)cc2)cc1 | 86.2% (active)
O=C(C1CCC1)N1CCN(S(=O)(=O)c2ccc([N+](=O)[O-])cc2)CC1 | -10.9% (inactive)
COc1cccc(-c2nn(-c3ccccc3)cc2/C=C(\C#N)C(=O)NCCCn2ccnc2)c1 | -24.5% (inactive)
Cc1cc(=O)oc2c(C)c(OCC(=O)NCCc3ccc(S(N)(=O)=O)cc3)ccc12 | -2.4% (inactive)
COc1ccc(CNC(=O)CN(Cc2ccc(Cl)cc2)S(C)(=O)=O)cc1 | 6.51% (inactive)
O=C(Nc1sc2c(c1-c1nc3ccccc3[nH]1)CCCC2)C1CC1 | -11.2% (inactive)
O=C1Cc2ccccc2Sc2ccc(Cl)cc21 | -41.4% (inactive)
CN(C)S(=O)(=O)c1ccc2oc(SCC(=O)Nc3ccccc3F)nc2c1 | -36.4% (inactive)
COc1cccc(-c2cc(NC(C)=O)c3ncc(-c4cccc(C(C)=O)c4)n3c2)c1 | 12.8% (inactive)
N#Cc1cccc(NC(=O)c2cc(C3CCCCN3C(=O)CCc3ccccc3)on2)c1 (stereo unspecified) | 19.9% (inactive)
